# The whole screen tested about 48,000 compounds, of which about 13,000 (27%) showed an effect of 50% or more. The list shows a part of the results.
# Tested on: Wolbachia pipientis
# Test: Anti-Wolbachia Cell-Based Screen
# Assay type: functional
# Set-up: scale not given: in the data most compounds retested in dose-response had high values
# Conditions: 5 µM
row,SMILES,Percent Effect
1,COc1ccc(F)cc1C(=O)N(C)Cc1cc(C)on1,2.319%
2,N#Cc1ccccc1OCCN1CCCCC1Cn1cncn1 (configuration not stated),-1.923%
3,Cc1nc(CN2CCC3(CC2)NC(=O)CC3c2cccnc2)cs1 (configuration not stated),101%
4,O=C(c1ccccn1)N1CCC(Oc2cccnc2)CC1,-15.11%
5,CC(NCc1c(C(C)C)nn(C)c1N1CCOCC1)C(N)=O (configuration not stated),1.644%
6,CC(C)NC(=O)[C@@H](NC(=O)N1CCN(c2ccc(Cl)cc2)CC1)C(C)C,-4.425%
7,Cc1cccnc1NC(=O)NC(C)Cn1cccn1 (configuration not stated),2.456%
8,CCC[C@H]1CN(Cc2ccc(N(C)C)nc2)C[C@@H]1NC(=O)CO,-10.52%
9,NC(=O)C1(CCCc2ccccn2)CCCN(c2ncccn2)C1 (configuration not stated),87.14%
10,Cc1cc(C)c(C#N)c(NCCn2cnnc2C(C)C)n1,112.6%
11,CSCc1ccc(CNC2CCCN(c3ccc(C)nn3)C2)o1 (configuration not stated),95.39%
12,CCc1nc(C)c(C(C)N(C)CCc2ccncc2)s1 (configuration not stated),1.512%
13,COCCN1C[C@H]2CN(C(=O)c3ccno3)CCN2C1=O,3.514%
14,O=C1CC(NCc2cccc(O)c2)CN1CCc1cccc(Cl)c1 (configuration not stated),126.2%
15,CC(=O)Nc1ccc(CCC2(NC(=O)C3CC3)CCCCC2)cn1,53.79%
16,O=C(NCCNc1ncccn1)C1CCN(CC(F)(F)F)CC1,1.799%
17,O=C(NC1CCCN(c2ncccn2)C1)c1cn2ccccc2n1 (configuration not stated),-4.664%
18,COc1cc(CN2C[C@H](OC)[C@]3(CCCO3)C2)ccc1F,93.9%
19,CCCNC(=O)Nc1cc2c(cc1SC)OCCO2,21.87%

row,SMILES,Percent Effect
1,O=S(=O)(C1CC1)N1CCCC2(COCCN(c3nncs3)C2)C1 (configuration not stated),1.243%
2,CCOCCCC(=O)NC1CCN(C(C)c2ccccc2)CC1 (configuration not stated),-0.8786%
3,CC(C)c1cc(C(=O)N(c2ccc(F)cn2)C2CCOCC2)on1,-4.853%
4,CC(CCc1cccc(F)c1)NC(=O)NCc1ncnn1C (configuration not stated),-8.39%
5,CCCC(=O)NC1CCCN(c2cncc(Br)c2)C1 (configuration not stated),2.547%
6,CC(C)c1nc(CN2CCCC2CN2CCCC2)cs1 (configuration not stated),11.4%
7,O=C(Cc1ccc(F)cc1)NCC(O)(c1cccs1)C1CC1 (configuration not stated),-8.989%
8,O=C(c1ccc(-c2cc[nH]n2)cc1)N1CC[C@H](CO)[C@H](O)C1,0.4%
9,O=C(NCCO)Nc1cccc(Cl)c1SC(F)F,0.2889%
10,CN(C)C(Cn1ccnc1-c1nccn1C)c1ccccc1Cl (configuration not stated),-33.34%
11,CCc1ncnc(N2CCOCC2CCO)c1F (configuration not stated),97.7%
12,CC(CCS(C)(=O)=O)NC(=O)NCc1ccc2c(c1)CCC2 (configuration not stated),5.194%
13,COc1ccc(CN(C)[C@@H]2CN(S(=O)(=O)C(C)C)C[C@H]2O)cc1,105.6%
14,COCCCSc1ccc(NCc2cscn2)cc1,-5.261%
15,O=C(C1CC=CC1)N1CC[C@@H](O)[C@H]1Cc1cccnc1,109.3%
16,CCCC1C=CCN1C(=O)c1cc(COc2ccccc2)[nH]n1 (configuration not stated),130%
17,O=C(NC1CC1)N1CCc2ccc(=O)n(CCN3CCCC3)c2CC1.O=C(O)C(F)(F)F,-8.445%
18,COCC(=O)N1CCC(C(=O)Nc2ccc(S(N)(=O)=O)cc2)CC1,-0.7847%
19,Cc1cc(CC(C)NC(=O)c2cccc(CC3CCNCC3)c2)[nH]n1 (configuration not stated),-1.026%

row,SMILES,Percent Effect
1,Cc1cc(C2CCCN(C(=O)c3c(C)nn4cccnc34)C2)n[nH]1 (configuration not stated),-1.385%
2,CCOC(=O)CCCc1ccc2c(c1)CC(=O)N2,6.435%
3,Cc1nc(C)n(CC2CCCCN2CC(=O)Nc2cccnc2)n1 (configuration not stated),-1.265%
4,CCn1nc(C(C)C)cc1C(=O)NCc1nc2ccc(OC)cc2[nH]1,5.154%
5,CCn1nnc2c1C(COCCN(C)C)CN(c1nncs1)C2 (configuration not stated),-7.006%
6,CCN1CCN(C2(C(=O)NC3CCCC3)Cc3ccccc3C2)CC1,34.09%
7,O=C(NCCO)Nc1c(F)cc(F)cc1-c1ccccc1,122.6%
8,CS(=O)(=O)N1CC[C@]2(O)CCN(CCCC(=O)c3ccccc3)C[C@@H]2C1,92.75%
9,CCCN(CC(F)F)c1cc(COC)nc2ncnn12,-12.24%
10,CCNC(=O)N1C[C@@H]2OCC(=O)N(C)[C@@H]2C1,-7.352%
11,O=C(CCn1cc(Cl)cn1)Nc1ncccn1,-3.476%
12,CCS(=O)(=O)N1CCn2c(COCC3CCOCC3)cnc2C1C (configuration not stated),-1.918%
13,COCCNC(=O)C(C)n1nc(-c2ccc(C)o2)cc(N)c1=O (configuration not stated),104.7%
14,CNC(=O)c1n[nH]c2c1C(c1cccc3c1OC(C)(C)C3)CC(=O)N2 (configuration not stated),27.3%
15,CC(C)c1nnc2n1CCN(C(=O)c1ccc(S(C)(=O)=O)cc1)C2,-9.775%
16,COc1ccc2c(c1)C1(CCN(Cc3cccnc3)CC1)N(C)CC2.O=C(O)C(F)(F)F.O=C(O)C(F)(F)F.O=C(O)C(F)(F)F,47.52%
17,O=C(Nc1c(N2CCCC2)cccc1N1CCCC1)c1cnccn1,-1.067%
18,COCC(=O)N1C[C@H](N(C)Cc2cncnc2)[C@H]2OCCC[C@H]21,102.5%
19,O=C(CCO)N1CC2(CCN(c3ccccc3)C2)C1,3.033%

# — ChEMBL document CHEMBL3988442, “University of Dundee, Small-Polar-MMV Screening Library” (2021)
